This is part of a sample that, as a whole, favours compounds with a hit. Of some 79,000 tested, about 15% had one in any assay. A number with no mark means an inactive call. The source made the active and inactive calls. Rule as the data show it: active = growth inhibition above about 70%; inactive = the rest.
Assays:
[1] = NCI Yeast Anticancer Drug Screen. Data for the rad50 strain (AID 155);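 also: 0% = growth of vehicle-only cultures of the same strain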; conditions: S. cerevisiae rad50 strain growth inhibition; at 50.0 µM; stronger effect = higher value
Outline: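 Inhibition values express reduced yeast growth in compound-treated cultures relative to vehicle-treated controls.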

[2] = NCI Yeast Anticancer Drug Screen. Data for the mec2-1 strain (AID 157); conditions: S. cerevisiae mec2-1 strain, at 50.0 µM, stronger effect = higher value
Outline: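 Readout is yeast growth inhibition, normalised to vehicle-treated controls, in the mec2-1 strain exposed to compound.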

[3] = NCI Yeast Anticancer Drug Screen. Data for the sgs1 mgt1 strain (AID 161);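 also: 0% = growth of cultures given vehicle only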; conditions: S. cerevisiae sgs1 mgt1 strain, at 50.0 µM, stronger effect = higher value
Outline: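 Yeast cells carrying a defined DNA-repair defect were exposed to test compounds. Growth inhibition was measured relative to vehicle-treated controls.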

[4] = NCI Yeast Anticancer Drug Screen. Data for the cln2 rad14 strain (AID 165);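 also: 0% = growth equal to vehicle treated cultures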; conditions: S. cerevisiae cln2 rad14 strain, at 50.0 µM, stronger effect = higher value
Outline: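 Relative to vehicle controls, growth inhibition of compound-treated cln2 rad14 yeast was recorded.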

[5] = NCI Yeast Anticancer Drug Screen. Data for the bub3 strain (AID 167); conditions: S. cerevisiae bub3 mutant strain, at 50.0 µM, stronger effect = higher value
Outline: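 Steps: expose the mutant yeast strain to compound; grow alongside vehicle-treated cultures; measure growth; express inhibition against the vehicle cultures.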

[6] = NCI Yeast Anticancer Drug Screen. Data for the mlh1 rad18 strain (AID 175); conditions: S. cerevisiae mlh1 rad18 strain growth inhibition; at 50.0 µM; stronger effect = higher value
Outline: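 Test agents were incubated with a yeast strain of defined genotype (DNA damage repair defect). Inhibition of growth was derived by comparison with vehicle-exposed cultures.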

COC(=O)C1=C(C)C(=O)[C@]23C(CCCC[C@H]12)C(=O)[C@H](C(=O)OC)C3C (stereo partly specified)
growth inhibition [1]: -19.7% | growth inhibition [2]: -31.2% | growth inhibition [3]: -11% | growth inhibition [4]: -20.9% | growth inhibition [5]: -13.9% | growth inhibition [6]: 16.1%

C[N+](C)(C)C(Cc1ccccc1)Cc1ccccc1
growth inhibition [1]: -27% | growth inhibition [2]: 9.95% | growth inhibition [3]: -29.9% | growth inhibition [4]: -47.1% | growth inhibition [5]: -0.7% | growth inhibition [6]: 5.65%

CC(=O)Nc1ccc2ccc3ccccc3c2c1
growth inhibition [1]: 37% | growth inhibition [2]: 9.25% | growth inhibition [3]: 15.8% | growth inhibition [4]: -19.1% | growth inhibition [5]: -4.35% | growth inhibition [6]: 23.7%

OCC1OC(n2c(=S)[nH]c3ccccc32)C(O)C1O (stereo unspecified)
growth inhibition [1]: 9.4% | growth inhibition [2]: -0.9% | growth inhibition [3]: 5.4% | growth inhibition [4]: 1.2% | growth inhibition [5]: 4.4% | growth inhibition [6]: 7.4%

O=C1COC(=O)N1
growth inhibition [1]: -6.85% | growth inhibition [2]: -22.4% | growth inhibition [3]: -3.45% | growth inhibition [4]: -3.35% | growth inhibition [5]: 0.2% | growth inhibition [6]: 8.25%

Cc1cc(C)[n+](C)c(/C=C\c2ccccc2Cl)n1
growth inhibition [1]: 5.2% | growth inhibition [2]: -1.7% | growth inhibition [3]: 10.6% | growth inhibition [4]: 15.2% | growth inhibition [5]: -2.5% | growth inhibition [6]: 22.1%

O=C(O)CCCCCCCCCCOc1ccc(Cl)cc1
growth inhibition [1]: 24.2% | growth inhibition [2]: -7.9% | growth inhibition [3]: 10.1% | growth inhibition [4]: -3.45% | growth inhibition [5]: 11% | growth inhibition [6]: -33.6%

Cc1cccc(-c2cc(=O)c3cccnc3[nH]2)c1
growth inhibition [1]: 2.05% | growth inhibition [2]: -1.45% | growth inhibition [3]: 9.35% | growth inhibition [4]: 4.05% | growth inhibition [5]: -13% | growth inhibition [6]: 1.25%

COS(=O)(=O)OC1(SC)C=C(c2ccccc2)SS1 (stereo unspecified)
growth inhibition [1]: 73% (active) | growth inhibition [2]: 28.1% | growth inhibition [3]: 29.2% | growth inhibition [4]: 9.5% | growth inhibition [5]: 20.3% | growth inhibition [6]: 72.6% (active)

Nc1ccc2ccccc2c1Cl
growth inhibition [1]: -9.05% | growth inhibition [2]: -38.5% | growth inhibition [3]: -11.4% | growth inhibition [4]: 6% | growth inhibition [5]: -44.4% | growth inhibition [6]: -11.3%

Cc1cccc(Nc2nnc(Nc3cccc(C)n3)c3ccccc23)n1
growth inhibition [1]: -2.15% | growth inhibition [2]: -4.5% | growth inhibition [3]: -2.75% | growth inhibition [4]: -4.25% | growth inhibition [5]: -3.8% | growth inhibition [6]: 4%

O=c1c([OH2+])c(-c2ccc(O)cc2[O-])oc2cc(O)cc([O-])c12.O=c1c([OH2+])c(-c2ccc(O)cc2[O-])oc2cc(O)cc([O-])c12.[Ti+4]
growth inhibition [1]: -43.4% | growth inhibition [2]: 27.2% | growth inhibition [3]: 7.95% | growth inhibition [4]: 8.2% | growth inhibition [5]: 2.55% | growth inhibition [6]: 10.2%

N#C/C(=C\N1CC(=O)NC1=S)c1nc2ccccc2s1
growth inhibition [1]: 4.75% | growth inhibition [2]: 8.45% | growth inhibition [3]: -6.05% | growth inhibition [4]: 23.3% | growth inhibition [5]: 24.9% | growth inhibition [6]: 19.2%

O=C(c1ccccc1)C12CCCC(CC1)C2 (stereo unspecified)
growth inhibition [1]: 0.15% | growth inhibition [2]: -19.9% | growth inhibition [3]: -2.2% | growth inhibition [4]: -37.5% | growth inhibition [5]: -9.6% | growth inhibition [6]: 0.65%

N#CC1=C(N)CCC(C#N)(c2ccccc2)C1 (stereo unspecified)
growth inhibition [1]: 2.4% | growth inhibition [2]: 2% | growth inhibition [3]: 22.4% | growth inhibition [4]: 14.8% | growth inhibition [5]: 22.8% | growth inhibition [6]: 8.2%

CN1CCS(=O)(=O)C2CCCCC2C1=O (stereo unspecified)
growth inhibition [1]: 1.25% | growth inhibition [2]: -13.4% | growth inhibition [3]: 4.85% | growth inhibition [4]: 11.8% | growth inhibition [5]: 10.5% | growth inhibition [6]: 1.1%

O=C(O)COc1ccc(C(=O)/C(SS/C(C(=O)c2ccc(OCC(=O)O)c(Cl)c2Cl)=C2\C=C(c3ccccc3Cl)SS2)=C2/C=C(c3ccccc3Cl)SS2)c(Cl)c1Cl
growth inhibition [1]: -20.8% | growth inhibition [2]: -29.1% | growth inhibition [3]: -6.05% | growth inhibition [4]: 7.05% | growth inhibition [5]: -19.9% | growth inhibition [6]: -27.1%

NNC(=O)c1n[nH]n(N)c1=S
growth inhibition [1]: 22.6% | growth inhibition [2]: 25.1% | growth inhibition [3]: 10.9% | growth inhibition [4]: -8.65% | growth inhibition [5]: -8.65% | growth inhibition [6]: 24.2%

COc1cccc(/C(C#N)=N/NC(=O)c2nc[nH]c2C)c1
growth inhibition [1]: 9.5% | growth inhibition [2]: 8.9% | growth inhibition [3]: 19.8% | growth inhibition [4]: 10.9% | growth inhibition [5]: 13.1% | growth inhibition [6]: 8.95%

Cc1ccc(C2SC(N)=Nc3c2c(C)nn3C(=O)c2ccccc2O)cc1 (stereo unspecified)
growth inhibition [1]: 8.65% | growth inhibition [2]: 16.4% | growth inhibition [3]: 34.9% | growth inhibition [4]: 5.65% | growth inhibition [5]: 10.2% | growth inhibition [6]: 12.7%

Cc1nnc(-n2nc(-c3ccc(Cl)cc3)cc2N)[nH]c1=O
growth inhibition [1]: 54% | growth inhibition [2]: 12.1% | growth inhibition [3]: 22.4% | growth inhibition [4]: 12.8% | growth inhibition [5]: 23.4% | growth inhibition [6]: 34%

CCN(CC)CCCNC(Cc1ccccc1)c1ccc(OC)cc1 (stereo unspecified)
growth inhibition [1]: -1.85% | growth inhibition [2]: -7.45% | growth inhibition [3]: -4.05% | growth inhibition [4]: 9.05% | growth inhibition [5]: -17.6% | growth inhibition [6]: -19.8%

COc1ccc(C(=O)CC2=Nc3nnc(CCCCCCCc4nnc5n4C(=O)C(CC(=O)c4ccc(OC)cc4)=N5)n3C2=O)cc1
growth inhibition [1]: -5.95% | growth inhibition [2]: -1.9% | growth inhibition [3]: -16.4% | growth inhibition [4]: 18.9% | growth inhibition [5]: 0.1% | growth inhibition [6]: -24.1%

CCOC(=O)NC(=S)Nc1ccn(C)c1
growth inhibition [1]: 10.4% | growth inhibition [2]: 36.8% | growth inhibition [3]: 4.6% | growth inhibition [4]: 39.9% | growth inhibition [5]: 1.65% | growth inhibition [6]: 46.6%

Cc1cc[n+](CC(=O)CCc2ccc(C(=O)C[n+]3ccc(C)cc3)cc2)cc1
growth inhibition [1]: 41.1% | growth inhibition [2]: -1.85% | growth inhibition [3]: 34.3% | growth inhibition [4]: -6.4% | growth inhibition [5]: -3.95% | growth inhibition [6]: 11.1%

CCCCOc1ccc(CCOC(C)=O)cc1
growth inhibition [1]: 6.5% | growth inhibition [2]: -14.4% | growth inhibition [3]: 1.7% | growth inhibition [4]: -25.3% | growth inhibition [5]: -15% | growth inhibition [6]: -20.8%

C=CCCCCOCOCCOC
growth inhibition [1]: 13.7% | growth inhibition [2]: 17.6% | growth inhibition [3]: 5.8% | growth inhibition [4]: 0.5% | growth inhibition [5]: 0.15% | growth inhibition [6]: -28.4%

O=C1CSC(c2cccc(F)c2)N1CCN1C(=O)CSC1c1cccc(F)c1 (stereo unspecified)
growth inhibition [1]: 27.7% | growth inhibition [2]: 16.7% | growth inhibition [3]: 9.65% | growth inhibition [4]: 20.6% | growth inhibition [5]: 2.4% | growth inhibition [6]: -7.5%

O=C(Nc1nncs1)c1ccncc1
growth inhibition [1]: -14.8% | growth inhibition [2]: -5.75% | growth inhibition [3]: -13.2% | growth inhibition [4]: 7.1% | growth inhibition [5]: -28.8% | growth inhibition [6]: -46.1%

CCCCCCCCCCCC1=C(O)C(=O)C(Br)=C(O)C1=O
growth inhibition [1]: 39.6% | growth inhibition [2]: 14.3% | growth inhibition [3]: 44.9% | growth inhibition [4]: 19.1% | growth inhibition [5]: -9.65% | growth inhibition [6]: 49.9%

CCCCCCCCCCCC(=O)N(CCCCCCCCCCC(=O)O)CC(O)C(O)C(OC1OC(CO)C(O)C(O)C1O)C(O)CO (stereo unspecified)
growth inhibition [1]: 65.3% | growth inhibition [2]: 12.8% | growth inhibition [3]: 85.8% (active) | growth inhibition [4]: 32.2% | growth inhibition [5]: 86.3% (active) | growth inhibition [6]: 20.3%

CC(C)CNc1ncnc2c1ncn2C
growth inhibition [1]: -2.2% | growth inhibition [2]: -4.85% | growth inhibition [3]: -4% | growth inhibition [4]: -18.9% | growth inhibition [5]: 1.1% | growth inhibition [6]: -0.25%

COCOC(C)=O
growth inhibition [1]: -9.1% | growth inhibition [2]: -6.4% | growth inhibition [3]: 3.7% | growth inhibition [4]: 0.5% | growth inhibition [5]: -12.4% | growth inhibition [6]: 1.4%

Cc1cc(Cl)cc(CN(Cc2ccccc2)Cc2cc(Cl)cc(C)c2O)c1O
growth inhibition [1]: 1.3% | growth inhibition [2]: -3.55% | growth inhibition [3]: 18.2% | growth inhibition [4]: 25.7% | growth inhibition [5]: 2% | growth inhibition [6]: -6.8%

CN1[C@@H]2C[C@@H](OC(=O)[C@H](CO)c3ccccc3)C[C@H]1[C@@H]1O[C@@H]12
growth inhibition [1]: -1.3% | growth inhibition [2]: 2.4% | growth inhibition [3]: -33.7% | growth inhibition [4]: -20.4% | growth inhibition [5]: -10.3% | growth inhibition [6]: 5.6%

COC[N+](C)(C)C
growth inhibition [1]: -2.55% | growth inhibition [2]: -6.25% | growth inhibition [3]: -7.6% | growth inhibition [4]: 2.4% | growth inhibition [5]: 7.2% | growth inhibition [6]: 10.5%

O=C(NNC(=O)Nc1ccccc1)Nc1ccccc1
growth inhibition [1]: -0.8% | growth inhibition [2]: -16.7% | growth inhibition [3]: -0.95% | growth inhibition [4]: -12.9% | growth inhibition [5]: -3.2% | growth inhibition [6]: -7%

CCCCCC1CC[N-]CC1.CCCCCC1CC[N-]CC1.N#C[S-].N#C[S-].[Cu]
growth inhibition [1]: 33.4% | growth inhibition [2]: 12.7% | growth inhibition [3]: 5% | growth inhibition [4]: -33.1% | growth inhibition [5]: -16.7% | growth inhibition [6]: 24.1%

CC(=O)CC(=O)OC(C)OC(=O)CC(C)=O
growth inhibition [1]: -2.1% | growth inhibition [2]: -13.4% | growth inhibition [3]: -11.4% | growth inhibition [4]: -2.5% | growth inhibition [5]: -0.7% | growth inhibition [6]: 0.25%

CC(C)C(NC(=O)C(Cc1ccccc1)NC(=O)[C@H]1CCC[C@H]1NC(=O)C(Cc1ccc(OC(C)(C)C)cc1)NC(=O)OC(C)(C)C)C(N)=O (stereo partly specified)
growth inhibition [1]: -11.2% | growth inhibition [2]: -6.7% | growth inhibition [3]: -15.8% | growth inhibition [4]: 18.7% | growth inhibition [5]: -7.65% | growth inhibition [6]: -0.2%

CC(C)(C)OC(=O)NC1CCC(C(C)(C)C)CC1 (stereo unspecified)
growth inhibition [1]: 1.95% | growth inhibition [2]: -2.95% | growth inhibition [3]: -4% | growth inhibition [4]: 8.65% | growth inhibition [5]: 7.9% | growth inhibition [6]: 24.1%

— PubChem BioAssay (NCI)
